Conditions in all cases: mRNA level, 48 h; actives raise or lower the signal
Read-out in test [1]: Glutathione S-Transferase (GSTA2), GSTA2 (gene 2939)
The test can be described thus: LTEA_HepaRG_GSTA2: Life Technologies and Expression Analysis (LTEA) Assay for Glutathione S-Transferase (GSTA2) using HepaRG (AID 2283497). The method, boiled down:
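Differentiated human HepaRG cells were exposed in duplicate for 48 h in serum-free induction medium, 8 points from 100 uM top in half-log steps, 0.5% DMSO. GSTA2 mRNA was measured by TaqMan qRT-PCR, normalized to ACTB, GAPDH and POLR2A; bidirectional fit versus DMSO.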

Read-out in test [2]: Glutamate-cysteine ligase catalytic (GCLC), GCLC (gene 2729)
As to the kind of experiment: LTEA_HepaRG_GCLC: Life Technologies and Expression Analysis (LTEA) Assay for Glutamate-cysteine ligase catalytic (GCLC) using HepaRG (AID 2283498). The essentials:
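Differentiated HepaRG cells exposed 48 h in serum-free induction medium, eight-point half-log series topping at 100 uM in 0.5% DMSO, duplicates. GCLC mRNA by qRT-PCR normalized to ACTB, GAPDH and POLR2A, fitted bidirectionally versus DMSO.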

Read-out in test [3]: Glutamate-cysteine ligase regulatory (GCLM), GCLM (gene 2730)
The test can be described thus: LTEA_HepaRG_GCLM: Life Technologies and Expression Analysis (LTEA) Assay for Glutamate-cysteine ligase regulatory (GCLM) using HepaRG (AID 2283500). The essentials:
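Human liver HepaRG cultures receive test chemicals for 48 hours at up to 100 uM in 0.5% DMSO. GCLM expression is measured by qRT-PCR and analysed for increases or decreases against vehicle.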

Read-out in test [4]: Glutathione S-transferase M3 (GSTM3), GSTM3 (gene 2947)
The test can be described thus: LTEA_HepaRG_GSTM3: Life Technologies and Expression Analysis (LTEA) Assay for Glutathione S-transferase M3 (GSTM3) using HepaRG (AID 2283501). The method, boiled down:
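Changes in GSTM3 expression, an oxidative-stress marker, were scored by bidirectional curve fitting against 0.5% DMSO vehicle. Human HepaRG cultures received chemicals for 48 h in duplicate, highest concentration 100 uM with half-log dilutions.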

Read-out in test [5]: Heat shock 70 kDa protein 1 (HSPA1A), gene 3303
As to the kind of experiment: LTEA_HepaRG_HSPA1A: Life Technologies and Expression Analysis (LTEA) Assay for Heat shock 70 kDa protein 1 (HSPA1A) using HepaRG (AID 2283502). The essentials: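 HSPA1A induction in human HepaRG liver cells is measured after 48 h of chemical treatment (100 uM maximum, 0.5% DMSO vehicle). Expression comes from qRT-PCR normalized to endogenous controls.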

Read-out in test [6]: Hypoxia-inducible factor 1-alpha (Homo sapiens) (UniProt Q16665)
The test can be described thus: LTEA_HepaRG_HIF1A: Life Technologies and Expression Analysis (LTEA) Assay for Hypoxia-inducible factor 1 (HIF1A) Trancription factor using HepaRG (AID 2283503).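 Also: HIF1A transcript by TaqMan qRT-PCR normalized to ACTB GAPDH and POLR2A.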 The essentials:
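HepaRG, 48 h exposure, 8-pt half-log series from 100 uM, 0.5% DMSO vehicle, duplicates. Readout: HIF1A transcript by qRT-PCR (Fluidigm array), housekeeping-normalised. Bidirectional curve fit vs DMSO baseline.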

Read-out in test [7]: 3-Hydroxy-3-Methylglutaryl-CoA Synthase 2 (HMGCS2), HMGCS2 (gene 3158)
The test can be described thus: LTEA_HepaRG_HMGCS2: Life Technologies and Expression Analysis (LTEA) Assay for 3-Hydroxy-3-Methylglutaryl-CoA Synthase 2 (HMGCS2) using HepaRG (AID 2283504). The method, boiled down:
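Expression of HMGCS2 in human HepaRG liver cells is measured by qRT-PCR 48 h after dosing (highest 100 uM, half-log series, 0.5% DMSO). Values come from bidirectional concentration-response fitting with DMSO as baseline.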

Read-out in test [8]: HGF (gene 3082)
As to the kind of experiment: LTEA_HepaRG_HGF: Life Technologies and Expression Analysis (LTEA) Assay for Hepatocyte Growth Facto (HGF) using HepaRG (AID 2283505). The essentials:
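Gain or loss of HGF mRNA in human HepaRG liver cells after 48 h chemical exposure; eight concentrations up to 100 uM with 0.5% DMSO vehicle, quantified by TaqMan qRT-PCR.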

Read-out in test [9]: Insulin Like Growth Factor 1 (IGF1), IGF1 (gene 3479)
The test can be described thus: LTEA_HepaRG_IGF1: Life Technologies and Expression Analysis (LTEA) Assay for Insulin Like Growth Factor 1 (IGF1) using HepaRG (AID 2283506). The method, boiled down: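 Using human HepaRG liver cells, IGF1 transcript induction or suppression is measured 48 h after dosing across eight concentrations capped at 100 uM. Values derive from bidirectional concentration-response fitting with DMSO as baseline.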

Read-out in test [10]: Insulin-like growth factor-binding protein 1 (IGFBP1), IGFBP1 (gene 3484)
As to the kind of experiment: LTEA_HepaRG_IGFBP1: Life Technologies and Expression Analysis (LTEA) Assay for Insulin-like growth factor-binding protein 1 (IGFBP1) using HepaRG (AID 2283508). The method, boiled down: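 mRNA induction or loss was quantified by qRT-PCR after 48 h chemical exposure of human HepaRG cells, with 0.5% DMSO as vehicle and baseline. Concentration-response over eight points up to 100 uM.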

Read-out in test [11]: Interleukin 6 (IL6), IL6 (gene 3569)
The test can be described thus: LTEA_HepaRG_IL6: Life Technologies and Expression Analysis (LTEA) Assay for Interleukin 6 (IL6) using HepaRG (AID 2283509). The method, boiled down:
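HepaRG cells exposed in duplicate for 48 h to eight half-log concentrations, top 100 uM, in 0.5% DMSO serum-free induction medium. mRNA measured by qRT-PCR, normalized to ACTB, GAPDH and POLR2A. Bidirectional fit versus DMSO.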

Read-out in test [12]: Interleukin 6 Receptor (IL6R), IL6R (gene 3570)
The test can be described thus: LTEA_HepaRG_IL6R: Life Technologies and Expression Analysis (LTEA) Assay for Interleukin 6 Receptor (IL6R) using HepaRG (AID 2283510).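 As to AC50: TaqMan qRT-PCR signal normalized to ACTB GAPDH and POLR2A housekeeping genes.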 The essentials: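 Concentration-response in human liver HepaRG cells: eight concentrations from 100 uM downward by half-logs, 48 h exposure, 0.5% DMSO vehicle. IL6R mRNA change measured by qRT-PCR and fitted in both directions relative to vehicle.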

Read-out in test [13]: Potassium channel subfamily K member 1 (KCNK1), KCNK1 (gene 3775)
The test can be described thus: LTEA_HepaRG_KCNK1: Life Technologies and Expression Analysis (LTEA) Assay for Potassium channel subfamily K member 1 (KCNK1) using HepaRG (AID 2283511). The essentials:
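Differentiated HepaRG cells, 48 h exposure in serum-free induction medium with 0.5% DMSO; 8 concentrations, half-log from 100 uM, duplicate. KCNK1 mRNA by qRT-PCR, normalized to ACTB, GAPDH, POLR2A; bidirectional fit vs DMSO.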

Read-out in test [14]: Keratin 19 (KRT19), KRT19 (gene 3880)
As to the kind of experiment: LTEA_HepaRG_KRT19: Life Technologies and Expression Analysis (LTEA) Assay for Keratin 19 (KRT19) using HepaRG (AID 2283512). The essentials:
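Gene-expression endpoint in the human liver line HepaRG after 48 h exposure to up to 100 uM test chemical with 0.5% DMSO vehicle; KRT19 mRNA by qRT-PCR, analyzed bidirectionally versus DMSO.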

Read-out in test [15]: JUN Transcription Factor, JUN (gene 3725)
As to the kind of experiment: LTEA_HepaRG_JUN: Life Technologies and Expression Analysis (LTEA) Assay for JUN Transcription Factor using HepaRG (AID 2283513). The method, boiled down:
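Human HepaRG liver cells receive test chemicals in 0.5% DMSO for 48 h across an eight-point range topping at 100 uM. Expression changes in JUN are scored in both directions against the DMSO vehicle.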

Read-out in test [16]: Lipase C (LIPC), LIPC (gene 3990)
As to the kind of experiment: LTEA_HepaRG_LIPC: Life Technologies and Expression Analysis (LTEA) Assay for Lipase C (LIPC) using HepaRG (AID 2283514). The essentials: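 HepaRG cells, 48 h after plating, treated in duplicate for 48 h in serum-free induction medium over 8 half-log concentrations from 100 uM, 0.5% DMSO. LIPC mRNA by TaqMan qRT-PCR normalized to ACTB/GAPDH/POLR2A; bidirectional fit versus DMSO.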

Read-out in test [17]: Lipoprotein lipase (LPL), LPL (gene 4023)
As to the kind of experiment: LTEA_HepaRG_LPL: Life Technologies and Expression Analysis (LTEA) Assay for Lipoprotein lipase (LPL) using HepaRG (AID 2283515). The method, boiled down: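 Differentiated HepaRG cells, plated 48 h, then exposed 48 h in serum-free induction medium to 8 concentrations (top 100 uM, half-log steps) in 0.5% DMSO, duplicate. LPL mRNA measured by qRT-PCR, normalized to ACTB, GAPDH and POLR2A.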

Read-out in test [18]: MicroRNA 122 (MIR122), gene 406906
The test can be described thus: LTEA_HepaRG_MIR122: Life Technologies and Expression Analysis (LTEA) Assay for MicroRNA 122 (MIR122) using HepaRG (AID 2283516). Also: the transcript read is the microRNA miR-122. The method, boiled down:
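HepaRG, 48 h exposure, 8-pt half-log from 100 uM, 0.5% DMSO; TaqMan qRT-PCR; bidirectional fit vs DMSO.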

Read-out in test [19]: Intercellular Adhesion Molecule 1 (ICAM1), ICAM1 (gene 3383)
As to the kind of experiment: LTEA_HepaRG_ICAM1: Life Technologies and Expression Analysis (LTEA) Assay for Intercellular Adhesion Molecule 1 (ICAM1) using HepaRG (AID 2283507). The method, boiled down:
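Gain or loss of transcript in HepaRG hepatic cells is quantified by qRT-PCR after 48 h chemical exposure (up to 100 uM, half-log steps), with DMSO as baseline.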

SMILES strings stand for the structures. Active and inactive are the calls of the source. The calls were made as follows: active = hit-call score of the fitted dose curve at least 0.9, where 1 is the maximum; inactive = score below 0.9.

The values that follow come from PubChem BioAssay (EPA / NIEHS).

Chain of Hypoxia-inducible factor 1-alpha (Homo sapiens) (Q16665 whole entry, looked up): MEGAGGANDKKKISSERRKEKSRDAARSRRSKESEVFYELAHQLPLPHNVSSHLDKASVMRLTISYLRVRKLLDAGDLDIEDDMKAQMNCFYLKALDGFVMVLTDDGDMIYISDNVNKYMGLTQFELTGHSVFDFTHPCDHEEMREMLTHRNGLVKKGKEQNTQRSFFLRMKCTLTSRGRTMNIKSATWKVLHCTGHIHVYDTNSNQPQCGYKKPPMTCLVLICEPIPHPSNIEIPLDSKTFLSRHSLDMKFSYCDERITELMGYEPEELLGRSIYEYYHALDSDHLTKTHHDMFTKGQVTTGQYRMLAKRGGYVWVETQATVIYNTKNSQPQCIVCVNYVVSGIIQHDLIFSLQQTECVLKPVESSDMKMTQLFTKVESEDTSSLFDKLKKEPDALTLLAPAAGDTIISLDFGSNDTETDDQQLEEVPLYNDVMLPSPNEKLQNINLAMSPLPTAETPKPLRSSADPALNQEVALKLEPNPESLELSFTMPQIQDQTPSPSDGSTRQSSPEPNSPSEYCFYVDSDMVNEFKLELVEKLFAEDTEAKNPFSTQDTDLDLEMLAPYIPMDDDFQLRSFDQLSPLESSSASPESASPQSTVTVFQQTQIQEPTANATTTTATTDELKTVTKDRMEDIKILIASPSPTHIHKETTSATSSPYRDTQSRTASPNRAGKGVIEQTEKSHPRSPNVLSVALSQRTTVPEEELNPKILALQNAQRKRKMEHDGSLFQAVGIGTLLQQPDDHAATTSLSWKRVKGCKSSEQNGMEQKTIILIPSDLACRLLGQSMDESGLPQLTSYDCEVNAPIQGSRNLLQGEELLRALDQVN

`CCCCCCOCCO`: the outcome in test [1], in test [2], in test [3], in test [4], in test [5] and in [6] was inactive. The compound was called inactive in test [7], in test [8], in test [9], in [10], in test [11] and in test [12]. Besides, the call in [13], in test [14], in [15], in test [16], in test [17] and in test [18] was inactive.
For the compound `CCCCCCCC=O`, the result in test [1], in [2], in [3], in test [4], in test [5] and in [6] was inactive. The compound was classed as inactive in test [7], in test [8], in test [9], in test [10], in test [11] and in test [12]. Also, the outcome in [13], in test [15], in test [16], in [17] and in test [18] was inactive. Besides, the AC50 in [14] is 1.32 µM (active).
Regarding `CCOc1ccc2c(c1)C(C)=CC(C)(C)N2`, the compound was classed as inactive in [1], in test [2], in [3], in test [4], in test [5] and in test [8]. For the same compound, the compound was called inactive in test [11], in [13], in [14], in test [15], in [16] and in [18]. Also, the AC50 was 20 µM (active) in [7]; 12.7 µM (active) in test [9]; 50 µM (active) in test [10]; 76.9 µM (active) in test [12]; 50 µM (active) in test [17].
Consider `CC1(C)CC(N=C=O)CC(C)(CN=C=O)C1` (stereo unspecified), for which the compound was called inactive in [1], in [2], in [3], in [4], in [5] and in [6]. Moreover, the outcome in test [7], in test [8], in test [9], in [19], in test [10] and in test [11] was inactive. The result in test [12], in test [13], in [14], in [15], in test [16] and in test [17] was inactive. Further, the outcome in test [18] was inactive.
As for `Cc1cc(NC(=O)C(=O)O)cc(C)c1Oc1ccc(O)c2c1CCC2`, the AC50 in [1] was 75.6 µM (active); in test [6] it was 0.021 µM (active); in test [7], 0.00423 µM (active); in [9], 0.022 µM (active); in test [14] it was 0.0224 µM (active). Besides, the result in test [2], in [3], in test [4], in test [5], in test [8] and in test [10] was inactive. The compound was called inactive in [11], in [12], in test [13], in test [15], in test [16] and in [17]. For the same compound, the result in [18] was inactive.
For the compound `CC(=O)OCCOCCOCCOC(C)=O`, the result in test [1], in test [2], in [3], in [4], in test [5] and in test [6] was inactive. In addition, the compound was classed as inactive in [7], in test [8], in test [9], in [10], in test [11] and in test [12]. Further, the result in test [13], in test [14], in test [15], in test [16], in test [17] and in test [18] was inactive.
As to `CNCc1cc(F)ccc1Oc1ccc(Cl)c(Cl)c1`, the AC50 in test [1] is 92.7 µM (active); in test [5], 78.4 µM (active); in test [7], 88.6 µM (active); in [8] it was 86.6 µM (active); in test [9], 89.4 µM (active); in test [19], 79.2 µM (active). The AC50 is 73.5 µM (active) in [10], 95.4 µM (active) in test [11], 80.5 µM (active) in test [15] and 81.8 µM (active) in [18]. Besides, the call in test [2], in test [3], in test [4], in test [6], in test [12] and in test [14] was inactive. Also, the result in [16] and in test [17] was inactive.
